Data as given in PubChem BioAssay.
A number with no mark means an inactive call. For some assays here: Measured potencies and affinities stand elsewhere. Active and inactive are the calls of the source. Unless noted, how the calls were made is not given here.

Tests used:
[1] = antimalarial activity against Dd2 strain (AID 2302;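 active means growth inhibition above 50% at the single 2 µM test dose, taken to imply half-maximal potency below 2 µM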;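 further: 0% = DMSO untreated growth and 100% = chloroquine plus artemisinin killed control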); settings: P. falciparum Dd2 in RBCs, LDH growth readout, 72 h; at 2 µM; active compounds read high
[2] = human hepatoma cell viability loss – ATP luminescence, cytotoxicity control for P. falciparum antimalarial project, primary screen (AID 2303;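 active means inhibition above 50%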;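 further: 0% = DMSO wells and 100% = digitonin-killed cells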); settings: HepG2 viability, 24-48 h, at 10 µM, active compounds read high
[3] = molecular target: L-lactate dehydrogenase (Plasmodium falciparum (isolate CDC / Honduras)) (UniProt Q27743); test: PfLDH activity inhibition – cell lysate, 3D7 strain, counter-screen for P. falciparum growth inhibition project (AID 2304);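 further: 0% = vehicle and 100% = reference inhibitor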; settings: P. falciparum 3D7 crude extract, LDH APAD/NBT absorbance; at 2 µM; active compounds read high
Sequence of L-lactate dehydrogenase (Plasmodium falciparum (isolate CDC / Honduras)) (Q27743 whole entry, looked up): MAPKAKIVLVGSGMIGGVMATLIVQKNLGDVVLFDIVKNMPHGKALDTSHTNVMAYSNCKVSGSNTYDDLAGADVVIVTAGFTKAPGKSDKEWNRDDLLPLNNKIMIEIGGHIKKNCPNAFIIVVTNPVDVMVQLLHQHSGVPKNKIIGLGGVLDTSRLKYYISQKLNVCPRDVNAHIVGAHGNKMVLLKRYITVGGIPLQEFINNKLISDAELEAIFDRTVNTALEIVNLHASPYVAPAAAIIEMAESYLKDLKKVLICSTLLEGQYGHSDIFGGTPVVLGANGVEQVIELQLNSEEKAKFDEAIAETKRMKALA

[4] = inhibition of 3D7 malaria parasite growth – strain 3D7 (AID 2306);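 further: 0% = DMSO wells and 100% = chloroquine plus artemisinin control wells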; settings: P. falciparum 3D7 erythrocytic growth, LDH absorbance, 72 h; at 2 µM; active compounds read high
[5] = molecular target: Calcium-dependent protein kinase 1 (Plasmodium falciparum (isolate 3D7)) (UniProt P62344); test: PfCDPK1 kinase inhibitors, biochemical, TCAMS library (AID 1159585; cut-off not given, nearly all actives have IC50 up to about 0.98 µM;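 further: inhibitors leave more ATP so luminescence rises with inhibition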); settings: recombinant PfCDPK1, Kinase-Glo ATP depletion luminescence
Sequence of Calcium-dependent protein kinase 1 (Plasmodium falciparum (isolate 3D7)) (P62344 whole entry, looked up): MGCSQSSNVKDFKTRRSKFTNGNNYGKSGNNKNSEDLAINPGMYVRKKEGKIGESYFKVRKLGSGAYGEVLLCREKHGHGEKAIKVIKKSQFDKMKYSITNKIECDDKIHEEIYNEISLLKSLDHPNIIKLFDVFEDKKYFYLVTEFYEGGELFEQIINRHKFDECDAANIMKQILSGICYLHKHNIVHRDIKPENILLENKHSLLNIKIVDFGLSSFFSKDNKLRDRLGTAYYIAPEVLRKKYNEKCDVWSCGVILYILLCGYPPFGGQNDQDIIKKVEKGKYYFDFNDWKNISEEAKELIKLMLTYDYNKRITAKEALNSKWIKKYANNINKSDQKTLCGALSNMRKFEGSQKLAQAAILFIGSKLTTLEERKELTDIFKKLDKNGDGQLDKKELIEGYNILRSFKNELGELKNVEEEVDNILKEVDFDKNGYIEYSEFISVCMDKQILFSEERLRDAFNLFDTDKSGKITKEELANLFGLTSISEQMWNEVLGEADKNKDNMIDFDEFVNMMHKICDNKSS

[6] = molecular target: Plasmodium falciparum protein kinase 6 (PK6, PF3D7_1337100) (UniProt Q8IDW1); test: PfPK6 kinase inhibitors, biochemical, TCAMS library (AID 1159586); settings: recombinant PfPK6, Kinase-Glo ATP depletion luminescence
Sequence of Plasmodium falciparum protein kinase 6 (PK6, PF3D7_1337100) (Q8IDW1 1-305): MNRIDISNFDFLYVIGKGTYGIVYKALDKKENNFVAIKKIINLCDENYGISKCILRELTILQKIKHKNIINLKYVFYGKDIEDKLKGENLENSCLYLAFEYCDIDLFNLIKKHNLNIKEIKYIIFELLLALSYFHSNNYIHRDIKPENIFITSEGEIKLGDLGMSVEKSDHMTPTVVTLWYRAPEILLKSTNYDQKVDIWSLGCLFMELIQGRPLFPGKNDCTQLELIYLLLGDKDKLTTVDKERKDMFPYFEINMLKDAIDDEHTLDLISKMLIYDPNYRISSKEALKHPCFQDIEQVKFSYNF

[7] = molecular target: Protein kinase 7 (PK7), Plasmodium falciparum 3D7 (PF3D7_0213400) (UniProt Q7YTF7); test: inhibition of Plasmodium PK7 catalytic activity – biochemical, TCAMS antimalarial set, Kinase-Glo luminescence (AID 1159587); settings: recombinant PfPK7, Kinase-Glo ATP depletion luminescence
Sequence of Protein kinase 7 (PK7), Plasmodium falciparum 3D7 (PF3D7_0213400) (Q7YTF7 1-343): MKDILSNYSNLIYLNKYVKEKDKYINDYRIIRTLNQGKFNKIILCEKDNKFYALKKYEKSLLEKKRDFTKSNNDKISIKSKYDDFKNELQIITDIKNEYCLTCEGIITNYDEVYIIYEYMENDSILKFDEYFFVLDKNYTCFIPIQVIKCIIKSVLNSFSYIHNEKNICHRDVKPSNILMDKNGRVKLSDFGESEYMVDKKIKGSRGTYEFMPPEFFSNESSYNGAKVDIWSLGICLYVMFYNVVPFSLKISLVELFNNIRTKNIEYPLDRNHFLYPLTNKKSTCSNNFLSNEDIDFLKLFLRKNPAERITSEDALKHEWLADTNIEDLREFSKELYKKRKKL

[8] = molecular target: Calcium-dependent protein kinase 4 (Plasmodium falciparum (isolate 3D7)) (UniProt Q8IBS5); test: PfCDPK4 kinase inhibitors, biochemical, TCAMS library (AID 1159588; cut-off not given, nearly all actives have IC50 up to about 0.91 µM); settings: recombinant PfCDPK4, Kinase-Glo ATP depletion luminescence
Sequence of Calcium-dependent protein kinase 4 (Plasmodium falciparum (isolate 3D7)) (Q8IBS5 whole entry, looked up): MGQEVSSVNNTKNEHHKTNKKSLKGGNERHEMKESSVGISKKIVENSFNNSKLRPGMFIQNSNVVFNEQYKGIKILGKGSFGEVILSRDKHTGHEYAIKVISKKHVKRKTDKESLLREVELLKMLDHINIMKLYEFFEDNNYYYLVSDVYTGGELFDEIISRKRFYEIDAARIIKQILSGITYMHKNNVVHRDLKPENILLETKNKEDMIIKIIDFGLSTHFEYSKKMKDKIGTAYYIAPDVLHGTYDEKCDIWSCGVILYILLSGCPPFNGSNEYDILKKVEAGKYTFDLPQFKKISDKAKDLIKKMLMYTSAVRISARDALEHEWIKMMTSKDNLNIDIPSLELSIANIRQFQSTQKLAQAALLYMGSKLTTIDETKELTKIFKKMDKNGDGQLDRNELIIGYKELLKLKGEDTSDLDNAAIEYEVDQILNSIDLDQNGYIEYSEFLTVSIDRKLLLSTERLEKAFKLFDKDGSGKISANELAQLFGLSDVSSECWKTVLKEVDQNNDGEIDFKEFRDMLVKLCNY

Row | SMILES | growth inhibition [1] | inhibition [2] | inhibition [3] [%] | growth inhibition [4] | outcome [5] | outcome [6] | outcome [7] | outcome [8]
1 | Cc1ccccc1C1CCN(C2CCC(NC(=O)c3ccc(-c4ccccc4F)o3)CC2)CC1 (stereo not given) | 66% (active) | 42% | 1 | 99% (active) | inactive | inactive | inactive | inactive
2 | CN(C)CCNC(=O)c1csc(Nc2ccc(Cl)c(Cl)c2)n1 | 100% (active) | 4% | -3 | 100% (active) | inactive | inactive | inactive | inactive
3 | c1ccc(CCNCc2ccc(-c3ccc(CNCc4ccc5c(c4)OCO5)cc3)nc2)cc1 | 67% (active) | 24% | 5 | 94% (active) | inactive | inactive | inactive | inactive
4 | O=C(Nc1cccc(CN2CCCN(Cc3cccc(Cl)c3)CC2)c1)c1ccc(Cl)c(Cl)c1 | 17% | 18% | -1 | 89% (active) | inactive | inactive | inactive | inactive
5 | COc1cc(Cc2cnc(N)nc2N)cc(OCC(C)(C)C(=O)O)c1OC | -4% | -3% | -2 | 89% (active) | inactive | inactive | inactive | inactive
6 | COc1cccc(C(=O)[C@H]2C[C@@H]2CN(C)CCC(O)c2ccc(Cl)c(Cl)c2)c1 (stereo not given in full) | 95% (active) | 17% | -2 | 99% (active) | inactive | inactive | inactive | inactive
7 | COc1ccc2c(c1)c(C1CCN(CCCCNC(=O)c3ccc(-c4ccc(C(F)(F)F)cc4)cc3)CC1)cn2C(C)C | 21% | 26% | 0 | 99% (active) | inactive | inactive | inactive | inactive
8 | CC(=O)Nc1ccc(CN2CCc3ccc(NS(=O)(=O)c4cccc(OCc5ccc(Cl)cc5)c4)cc3CC2)s1 | 7% | 23% | -3 | 93% (active) | inactive | inactive | inactive | inactive
9 | CO/C(=C\C=C\c1cc2cc(Cl)c(Cl)cc2[nH]1)C(=O)NCCCCN1CCN(c2ccccc2OC)CC1 | 96% (active) | 55% (active) | -1 | 100% (active) | inactive | inactive | inactive | inactive
10 | Cc1ccccc1C(=O)Nc1cccc(-c2nc3ncccn3c2C)c1 | 94% (active) | -5% | 1 | 94% (active) | inactive | inactive | inactive | inactive
11 | CN(C)CCCOc1ccc(CN2CC[C@H](NC(=O)c3ccc(Cl)c(Cl)c3)C2)c2ccccc12 | 97% (active) | 81% (active) | 0 | 101% (active) | inactive | inactive | inactive | inactive
12 | CC(Oc1ccc(NC(=O)c2cccs2)cc1)C(=O)c1ccc(Cl)cc1 (stereo not given) | 83% (active) | -1% | 1 | 92% (active) | inactive | inactive | inactive | inactive
13 | CN1CCCc2ccc(NC(=O)Nc3ccc(-c4ccccc4)cc3)cc2C1 | 47% | 23% | 0 | 97% (active) | inactive | inactive | inactive | inactive
14 | CN1CCC(N2CCN(Cc3ccc(-c4ccc(-c5nc6ccccc6[nH]5)s4)cc3)CC2)CC1 | 100% (active) | 62% (active) | -3 | 101% (active) | inactive | inactive | inactive | inactive
15 | COc1ccc2nccc([C@@H](O)CN3CCC(NCc4cc5cccc6c5n(c4=O)CCC6)CC3)c2c1 | 97% (active) | 33% | 1 | 98% (active) | inactive | inactive | inactive | inactive
16 | CC(C)(C)n1nnnc1C(c1cccnc1)N(Cc1ccccc1)Cc1ccc(Cl)cc1 (stereo not given) | 17% | 0% | -1 | 96% (active) | inactive | inactive | inactive | inactive
17 | COC(=O)c1cccc(NC(=O)NC2CCN(c3ccnc(NCc4ccc(F)cc4)n3)CC2)c1 | 39% | 29% | 5 | 93% (active) | inactive | inactive | inactive | inactive
18 | Cc1cc(Nc2cccc(C(F)(F)F)c2)nc2ccc(NC(=O)c3ccc(=O)[nH]c3)cc12 | 60% (active) | 21% | 0 | 101% (active) | inactive | inactive | inactive | inactive
19 | Cc1cc(O)c2c3c1C(=O)C=C1C3c3c(c(O)cc(O)c3C(=O)C1(C)C)C2=O (stereo not given) | 46% | 45% | -3 | 98% (active) | inactive | inactive | inactive | inactive
20 | O=C(NC1CCCCC1)N(Cc1ccc(-c2ccc(CNCc3ccc4c(c3)OCO4)cc2)cc1)C1CCN(Cc2ccccc2)CC1 | 72% (active) | 28% | -2 | 102% (active) | inactive | inactive | inactive | inactive

Row | SMILES | growth inhibition [1] | inhibition [2] | inhibition [3] [%] | growth inhibition [4] | outcome [5] | outcome [6] | outcome [7] | outcome [8]
21 | COc1cccc(CNC[C@@H](O)[C@H](Cc2ccccc2)NC(=O)c2cc3c4c(c2)c(C(C)C)cn4CCS(=O)(=O)N3C)c1 | 98% (active) | 21% | -6 | 98% (active) | inactive | inactive | inactive | inactive
22 | COc1ccc(CCNCCCCCCNCCc2ccc(Cl)c3ccccc23)cc1OC | 28% | 100% (active) | 6 | 100% (active) | inactive | inactive | inactive | inactive
23 | CNC(=O)c1cc(S(=O)(=O)N2CCN(c3ccccn3)CC2)cs1 | 100% (active) | -2% | -3 | 99% (active) | inactive | inactive | inactive | inactive
24 | Cc1cccc(-n2nc(C)c3c2NC(=O)CC3C(=O)c2ccc(Cl)s2)c1 (stereo not given) | 85% (active) | 13% | -1 | 92% (active) | inactive | inactive | inactive | inactive
25 | CCn1c(-c2nonc2N)nc2cnc(Oc3cccc(NC(=O)c4ccc(OCCN(C(C)C)C(C)C)cc4)c3)cc21 | 10% | 63% (active) | -6 | 97% (active) | inactive | inactive | inactive | inactive
26 | COc1ccc(C(O)CNC(C)CCc2ccc(F)cc2)cc1C(F)(F)F (stereo not given) | 98% (active) | 92% (active) | 3 | 99% (active) | inactive | inactive | inactive | inactive
27 | Cc1cc2[nH]c(-c3ccc(C(=O)NCCCN4CCN(c5cccc(Cl)c5)CC4)s3)nc2cc1Cl | 93% (active) | 7% | -1 | 100% (active) | inactive | inactive | inactive | inactive
28 | CCCCCCNC(=O)C1Cc2c([nH]c3ccc(Br)cc23)C2(CCN(CCc3ccccc3)CC2)N1 (stereo not given) | 94% (active) | 36% | 0 | 100% (active) | inactive | inactive | inactive | inactive
29 | CN1CCN=C1c1ccc(NC(=O)Nc2ccc(C3=NCCN3C)cc2)cc1 | 69% (active) | 7% | -1 | 85% (active) | inactive | inactive | inactive | inactive
30 | O=S(=O)(NCCN1CCCC1)c1ccc(-c2ccc(CNCc3ccccc3)cc2)cc1F | 39% | 35% | 4 | 83% (active) | inactive | inactive | inactive | inactive
31 | C=C(C)CSc1nc2c(c(=O)n1Cc1ccco1)C1(CCCCC1)Cc1ccccc1-2 | 68% (active) | 2% | -9 | 97% (active) | inactive | inactive | inactive | inactive
32 | O=C(Nc1cc(F)cc(F)c1)NC1CCN(CCCCCNC(=O)[C@@H]2C[C@H]2c2ccc(Cl)c(Cl)c2)CC1 | 6% | 49% | 6 | 102% (active) | inactive | inactive | inactive | inactive
33 | CCOc1cc(C(=O)NC2CC(C)(C)NC(C)(C)C2)ccc1-c1nc2ccc(Cl)cc2[nH]1 | 64% (active) | 46% | 4 | 100% (active) | inactive | inactive | inactive | inactive
34 | CC1CCN(CC[C@H]2CCCN2S(=O)(=O)c2cccc(NC(=O)Nc3ccc(C(F)(F)F)cc3)c2)CC1 | 41% | 12% | 2 | 100% (active) | inactive | inactive | inactive | inactive
35 | COc1ccc2nccc(NC(=O)C3CCC(NCc4ccc5c(c4)NC(=O)CS5)CC3)c2c1 (stereo not given) | 19% | 0% | -4 | 94% (active) | inactive | inactive | inactive | inactive
36 | NC(=NCc1ccccc1)Nc1cccc(Cc2ccccc2)n1 | 52% (active) | 57% (active) | 0 | 85% (active) | inactive | inactive | inactive | inactive
37 | Fc1ccc2nc(-c3ccc(-c4ccc(CNCCc5cccnc5)cc4)s3)[nH]c2c1 | 99% (active) | 40% | -7 | 100% (active) | inactive | inactive | inactive | inactive
38 | O=C(NCc1ccccc1)c1ccc(C(=O)NCC2CNCCO2)cc1 (stereo not given) | -1% | 4% | -4 | 92% (active) | inactive | inactive | inactive | inactive
39 | COc1ccc(Nc2nc(C)cc(NC3CCCC3)n2)cc1 | 59% (active) | 34% | 0 | 98% (active) | inactive | inactive | inactive | inactive
40 | CC1(C)[C@H]2CC[C@@H](CNc3nc(NCCc4cnc[nH]4)nc(Nc4ccc(Oc5ccccc5)cc4)n3)[C@@H]1C2 | 86% (active) | 2% | 3 | 99% (active) | inactive | inactive | inactive | inactive
